Drawing on PubChem BioAssay (Tox21), this text covers Potency, cytotoxicity and cytotoxicity increase for 38 compounds.

Unmarked numbers belong to inactive results. Inconclusive results are not listed. Where a call stands in place of a potency, no number is given. The source made the active and inactive calls. Calls come from the whole dose curve; as a rule, active = well fitted activation curve with a large enough effect in the repeat runs; inconclusive = weak or mixed curves; inactive = flat fitted curve, though single readings scatter.

One assay can be described thus: A CellTox Green Cytotoxicity Assay to monitor cytotoxicity in HepG2 cells - 0 hour (AID 1224882). Note: nearly all actives have a fitted effect of over 35% in size. The settings on record: CellTox Green fluorescence; series mostly up to 76.8 µM. In a few lines:
(§1)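 HepG2, 600 cells/well premixed w/ CellTox Green; 5 h settle, 37 C/5% CO2; pintool cpd add (DMSO); 37 C, 40 h; fluorescence read at 0, 8, 16, 24, 32, 40 h.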
With `CCOc1ncc(F)c(=O)[nH]1`, the Potency result is “inactive”.
Same read-out and setting: to `CC(O)Cn1cnc2c1c(=O)n(C)c(=O)n2C` (stereo unspecified) belongs “inactive”; to `CCCCCCCC/C=C/C(=O)O`, “inactive”; to `CCN(CC)CCOc1ccccc1C(=O)CCc1ccccc1`, “inactive”.
In the case of `Nc1ccn([C@H]2CS[C@@H](CO)O2)c(=O)n1`, the Potency entry is “inactive”.
Consider `O=C(O)CCCc1c[nH]c2ccccc12`, for which the Potency entry was “inactive”.
On the same count and under the same terms, to `CNc1c2c(nn1C)CCCC2` belongs “inactive”.
Same read-out and setting: as for `CCNc1nc(N)nc(Cl)n1`, the entry is “inactive”; as for `CCCOC(=O)c1c(Cl)c(Cl)c(Cl)c(Cl)c1C(=O)OCCC`, “inactive”; as for `CN=C(N)NC(=O)Nc1c(C)cccc1C`, “inactive”.
Same read-out and setting: as for `O=S(=O)(O)CO`, the entry is “inactive”; as for `CC(=O)OC(C)C[N+](C)(C)C` (stereo unspecified), “inactive”; as for `CCC(CO)(CO)CO`, “inactive”.
On to `CSSc1ccoc1C`, for which the Potency result was “inactive”.
In the case of `O=CNNC=O`, the Potency result is “inactive”.
In the case of `CC(C)N=C=NC(C)C`, the Potency result was “inactive”.
In the case of `CC(=O)N[C@@H](Cc1ccc(O)cc1)C(=O)O`, the Potency entry was “inactive”.
For `CC(=O)Oc1cccc(O)c1`, the Potency entry is “inactive”.
`CC(C)(C(=O)c1cccnc1)c1cccnc1`: the Potency entry is “inactive”.
As to `C=CC(=O)NC(C)C`, the Potency entry was “inactive”.
For the compound `COc1cc(OC)c2ccc(=O)oc2c1`, the Potency entry is “inactive”.
Regarding `CC(C)C1CCC(C(=O)N[C@H](Cc2ccccc2)C(=O)O)CC1` (stereo partly specified), the Potency result is “inactive”.
Turning to `CC(C)(O)CCc1ccccc1`, the Potency result was “inactive”.
As for `Nc1nc(-c2ccc([N+](=O)[O-])cc2)cs1`, the Potency result was “inactive”.
With `Cc1cc(CCC(=O)OCCOCCOCCOC(=O)CCc2cc(C)c(O)c(C(C)(C)C)c2)cc(C(C)(C)C)c1O`, the Potency result is “inactive”.
On the same count and under the same terms, to `O=C(O)CCS` belongs “inactive”; to `COc1ccc2nc(S(=O)Cc3ncc(C)c(OC)c3C)[nH]c2c1` (stereo unspecified), “inactive”.
Still for that read-out and setting: as for `C[C@H](CS)C(=O)N1CCC[C@H]1C(=O)O`, the entry is “inactive”.
On the same count and under the same terms, as for `Cc1ccc(Cl)cc1N`, the entry is “inactive”.
In the case of `CN1C(CSCC(F)(F)F)Nc2cc(Cl)c(S(N)(=O)=O)cc2S1(=O)=O` (stereo unspecified), the Potency entry was “inactive”.
On the same count and under the same terms, to `Cc1cc([N+](=O)[O-])ccc1N` belongs “inactive”; to `CC[C@H]1OC(=O)[C@H](C)[C@@H](O[C@H]2C[C@@](C)(OC)[C@@H](O)[C@H](C)O2)[C@H](C)[C@@H](O[C@@H]2O[C@H](C)C[C@H](N(C)C)[C@H]2O)[C@](C)(O)C[C@@H](C)CN(C)[C@H](C)[C@@H](O)[C@]1(C)O`, “inactive”.
For the compound `CCCCCCCCCCCCCOC(=O)CCSCCC(=O)OCCCCCCCCCCCCC`, the cytotoxicity is 4.63% [at 15.8 µM].
Take `CC(=O)NNC(C)=O`: the Potency result was “inactive”.
As for `CC[C@H]1OC(=O)[C@H](C)[C@@H](O[C@H]2C[C@@](C)(OC)[C@@H](O)[C@H](C)O2)[C@H](C)[C@@H](O[C@@H]2O[C@H](C)C[C@H](N(C)C)[C@H]2O)[C@](C)(O)C[C@@H](C)/C(=N\OCOCCOC)[C@H](C)[C@@H](O)[C@]1(C)O`, the Potency entry is “inactive”.
Same read-out and setting: as for `CNC1CCCN(c2c(F)cc3c(=O)c(C(=O)O)cn(C4CC4)c3c2OC)C1` (stereo unspecified), the entry is “inactive”; as for `Cc1ccc(NC(=O)N(C)C)cc1NC(=O)N(C)C`, “inactive”.
For the compound `CC[C@@H](CO)NCCN[C@@H](CC)CO`, the Potency entry is “inactive”.

The nature of a further assay: A CellTox Green Cytotoxicity Assay to monitor cytotoxicity in HepG2 cells - 32 hour (AID 1224883). Note: nearly all actives have a fitted effect of over 50% in size. Note: potency is the fitted concentration of half-maximal effect. The settings on record: CellTox Green fluorescence; series mostly up to 76.8 µM. In a few lines: as §1
Regarding `CCOc1ncc(F)c(=O)[nH]1`, the Potency result was “inactive”.
Still for that read-out and setting: as for `CC(O)Cn1cnc2c1c(=O)n(C)c(=O)n2C` (stereo unspecified), the entry is “inactive”.
The same measure, in the same setting: as for `CCCCCCCC/C=C/C(=O)O`, the entry is “inactive”; as for `CCN(CC)CCOc1ccccc1C(=O)CCc1ccccc1`, “inactive”; as for `Nc1ccn([C@H]2CS[C@@H](CO)O2)c(=O)n1`, “inactive”.
The same measure, in the same setting: as for `O=C(O)CCCc1c[nH]c2ccccc12`, the figure is 15.5 µM (active).
With `CNc1c2c(nn1C)CCCC2`, the Potency result was “inactive”.
Take `CCNc1nc(N)nc(Cl)n1`: the Potency result was “inactive”.
`CCCOC(=O)c1c(Cl)c(Cl)c(Cl)c(Cl)c1C(=O)OCCC`: the Potency result was “inactive”.
For the compound `CN=C(N)NC(=O)Nc1c(C)cccc1C`, the Potency result was “inactive”.
Regarding `O=S(=O)(O)CO`, the Potency result is “inactive”.
Take `CC(=O)OC(C)C[N+](C)(C)C` (stereo unspecified): the Potency result was “inactive”.
For `CCC(CO)(CO)CO`, the Potency entry is “inactive”.
Same read-out and setting: to `CSSc1ccoc1C` belongs “inactive”.
Consider `O=CNNC=O`, for which the Potency result is “inactive”.
Consider `CC(C)N=C=NC(C)C`, for which the Potency result was “inactive”.
Same read-out and setting: as for `CC(=O)N[C@@H](Cc1ccc(O)cc1)C(=O)O`, the entry is “inactive”; as for `CC(=O)Oc1cccc(O)c1`, “inactive”; as for `CC(C)(C(=O)c1cccnc1)c1cccnc1`, “inactive”.
`C=CC(=O)NC(C)C`: the Potency result was “inactive”.
Take `COc1cc(OC)c2ccc(=O)oc2c1`: the Potency result was “inactive”.
For the compound `CC(C)C1CCC(C(=O)N[C@H](Cc2ccccc2)C(=O)O)CC1` (stereo partly specified), the Potency entry was “inactive”.
The same measure, in the same setting: as for `CC(C)(O)CCc1ccccc1`, the entry is “inactive”.
Consider `Nc1nc(-c2ccc([N+](=O)[O-])cc2)cs1`, for which the Potency result was “inactive”.
Same read-out and setting: as for `Cc1cc(CCC(=O)OCCOCCOCCOC(=O)CCc2cc(C)c(O)c(C(C)(C)C)c2)cc(C(C)(C)C)c1O`, the entry is “inactive”; as for `O=C(O)CCS`, “inactive”.
Regarding `COc1ccc2nc(S(=O)Cc3ncc(C)c(OC)c3C)[nH]c2c1` (stereo unspecified), the Potency entry was “inactive”.
The same measure, in the same setting: to `C[C@H](CS)C(=O)N1CCC[C@H]1C(=O)O` belongs “inactive”; to `Cc1ccc(Cl)cc1N`, “inactive”; to `CN1C(CSCC(F)(F)F)Nc2cc(Cl)c(S(N)(=O)=O)cc2S1(=O)=O` (stereo unspecified), “inactive”.
Same read-out and setting: as for `Cc1cc([N+](=O)[O-])ccc1N`, the entry is “inactive”.
On the same count and under the same terms, as for `CC[C@H]1OC(=O)[C@H](C)[C@@H](O[C@H]2C[C@@](C)(OC)[C@@H](O)[C@H](C)O2)[C@H](C)[C@@H](O[C@@H]2O[C@H](C)C[C@H](N(C)C)[C@H]2O)[C@](C)(O)C[C@@H](C)CN(C)[C@H](C)[C@@H](O)[C@]1(C)O`, the entry is “inactive”.
On to `CCCCCCCCCCCCCOC(=O)CCSCCC(=O)OCCCCCCCCCCCCC`, for which the cytotoxicity increase is -0.352% [at 15.8 µM].
With `CC(=O)NNC(C)=O`, the Potency result is “inactive”.
Same read-out and setting: to `CC[C@H]1OC(=O)[C@H](C)[C@@H](O[C@H]2C[C@@](C)(OC)[C@@H](O)[C@H](C)O2)[C@H](C)[C@@H](O[C@@H]2O[C@H](C)C[C@H](N(C)C)[C@H]2O)[C@](C)(O)C[C@@H](C)/C(=N\OCOCCOC)[C@H](C)[C@@H](O)[C@]1(C)O` belongs “inactive”.
Same read-out and setting: to `CNC1CCCN(c2c(F)cc3c(=O)c(C(=O)O)cn(C4CC4)c3c2OC)C1` (stereo unspecified) belongs “inactive”.
Consider `Cc1ccc(NC(=O)N(C)C)cc1NC(=O)N(C)C`, for which the Potency result is “inactive”.
For the compound `CC[C@@H](CO)NCCN[C@@H](CC)CO`, the Potency result is “inactive”.
